Screening results from PubChem.
Hits are enriched below; roughly 22% of the tested compounds scored in any of these assays.
LmPK inh = inhibitors of Leishmania mexicana pyruvate kinase | 290,000 compounds, 0.37% hits | purified LmPK, Kinase-Glo ATP luminescence, 1 h | AID 1721 | Potency, µM (highest dose often 57.5 µM), without a hit: at the top dose activity change, negative = inhibition, most hits filed as inhibitors | Q27686; further: potency means the concentration at half of the fitted maximal effect; on the % scale 0 is the no-effect control and ±100 the full control effect
Target sequence (Q27686 whole entry, looked up): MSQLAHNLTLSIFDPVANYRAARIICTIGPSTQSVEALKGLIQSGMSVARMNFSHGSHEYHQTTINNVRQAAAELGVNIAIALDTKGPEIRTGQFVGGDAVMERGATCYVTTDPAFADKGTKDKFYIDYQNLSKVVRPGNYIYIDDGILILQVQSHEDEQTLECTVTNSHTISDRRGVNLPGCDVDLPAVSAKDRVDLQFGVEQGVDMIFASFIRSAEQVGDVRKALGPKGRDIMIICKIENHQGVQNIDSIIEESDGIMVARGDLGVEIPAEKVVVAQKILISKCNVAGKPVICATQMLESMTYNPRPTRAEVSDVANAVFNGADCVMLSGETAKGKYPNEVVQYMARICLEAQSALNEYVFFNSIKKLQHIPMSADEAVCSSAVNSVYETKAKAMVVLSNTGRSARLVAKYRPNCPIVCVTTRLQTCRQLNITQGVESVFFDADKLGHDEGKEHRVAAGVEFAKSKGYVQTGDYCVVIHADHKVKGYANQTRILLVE
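ATP generated from ADP (0.1 mM) and PEP (0.5 mM) by 0.1 nM LmPK over 1 h at room temperature (pH 7.2 imidazole buffer) was detected by coupled luciferase luminescence. Values were normalized to uninhibited and no-enzyme wells.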
Pf growth 48h = P. falciparum growth inhibition at 48 hours (one generation); P. falciparum luciferase growth in erythrocytes, 48 h; 310,000 compounds, 5.9% hits; Potency, µM (series often up to 28.7 µM), for the others: at the top dose activity change, negative = inhibition, most hits filed as inhibitors; further: potency means the concentration at half of the fitted maximal effect; on the % scale 0 is the no-effect control and ±100 the full control effect
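Luciferase-expressing parasites in RBCs, 2% Hct / 0.1% parasitemia final; RPMI 1640 + 0.5% Albumax; 37 C, 5% CO2, one generation; luminescence read-out, lower signal = inhibition.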
Shiga inhibitor = inhibitors of Shiga toxin in Vero cells; Vero cells, Shiga toxin protein synthesis inhibition reporter; 290,000 compounds, 9.2% hits; inhibition, % at 38.7 µM; in the data active means inhibition mostly above about 28%, no sharp cut-off; inactive means mostly below about 43%; further: 0% is about no effect
Pf growth 96h = P. falciparum growth inhibition at 96 hours; Potency, µM (highest dose often 28.7 µM), for inactives: at the top dose activity change, negative = inhibition, usual class: inhibitors; P. falciparum luciferase reporter growth, 96 h; AID 504834; 320,000 compounds, 6.9% hits; further: potency means the concentration at half of the fitted maximal effect; on the % scale 0 is the no-effect control and ±100 the full control effect
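Delayed-death screen, second-generation endpoint: infected erythrocytes, 2% hematocrit, 0.05% parasitemia final; 96 hours at 37 C, 5% CO2; luciferase detection reagent; luminescence decrease equals reduced growth.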
Cycloheximide cs = affects cycloheximide protein synthesis inhibition readout, counter-screen | max response, % | cell reporter, cycloheximide protein synthesis inhibition counterscreen | 300,000 compounds, 12% hits; in the data active means max response mostly above about 13%, no sharp cut-off; inactive means mostly below about 14%; further: read at 38.3 µM for the half of the compounds with a filed dose; 0% is about no effect
Starred values were filed as active, the others as inactive; i = inactive; ? = inconclusive; nt = no result given; + = active, no number; [ ] = remark or other dose. Unless noted, the call rests on the fitted dose curve; in most records, active means well fitted inhibition curve with a large enough effect; inconclusive means small, poorly fitted or top-dose-only effect, or another doubt; inactive means no such curve, though single readings can be large or run the other way.

SMILES	LmPK inh	Pf growth 48h	Shiga inhibitor	Pf growth 96h	Cycloheximide cs
O=C(c1cnn(-c2ccccc2)c1)c1cc(F)ccc1O	-1.9%	nt	82.7*	72.8%	43.5*
O=c1c2ccccc2nc(SCc2nnc(-c3ccccc3Br)o2)n1Cc1ccco1	0.5%	?	-9.0	nt	17.2*
COc1cccc(N2CCN(S(=O)(=O)c3ccc4c(c3)NC(=O)CS4)CC2)c1	3.4%	-7.8%	-2.3	?	-2.5
CCSc1nnc(NC(=O)c2ccccn2)s1	?	2.94µM*	59.7*	11.1%	44.9*
Cc1ccc(NC(=O)CSc2nnc(-c3ccoc3C)n2CCCN(C)C)cc1Cl	-0.1%	-27.0%	-9.9	-1.5%	-7.3
CCCCOc1ccc(-c2nnn(C(C)(C)C(=O)OC)n2)cc1	-0.5%	15.8%	56.7*	nt	32.0*
CCCCNC(=S)NNC(=O)c1ccc2c(c1)OCO2	-8.4%	25.9%	-9.3	15.4%	1.5
CCc1ccc(OCCCC(=O)Nc2ccc(N3CCCCC3)cc2)cc1	-1.1%	16.3%	-15.1	0.0%	-2.8
COc1ccc(S(=O)(=O)NCc2cccnc2)c2ccccc12	-4.5%	6.7%	-4.2	-11.2%	1.5
O=C(CSc1ncn[nH]1)Nc1ccc(Br)cc1F	1.5%	53.5%	40.0	98.7%	25.2*
COc1ccc(Nc2nc(N)nc(CSC(=S)N3CCOCC3)n2)cc1	0.1%	34.8%	67.4*	14.2%	39.1*
CCc1ccc(NC(=O)N(Cc2ccco2)C(C)c2cccs2)cc1 (centres undefined)	2.9%	?	51.6*	0.0%	21.3*
Nc1c(C(=O)Nc2nc3ccccc3s2)sc2nc(-c3cccs3)ccc12	-2.2%	82.2%	-5.1	0.0%	11.7
CCCN(C(=O)C(=O)Nc1ccc2nc3n(c(=O)c2c1)CCCCC3)c1ccc(OCC)cc1	1.3%	0.117µM*	13.7	-8.7%	6.2
CC(C)c1cc(CNC(=O)CCc2nnc(CCCc3ccccc3)o2)on1	5.2%	-12.9%	57.5*	17.5%	30.4*
COCCCNC(=O)c1cc(Sc2nnc(C)s2)nc2ccccc12	-0.9%	-51.1%	-3.7	2.9%	-2.1
CCC1C(=O)NCCN1C(=O)c1cc(COc2cc(C)ccc2C)on1 (centres undefined)	5.0%	?	-1.0	?	11.9
CC(=O)NC1[C@H](O)C[C@@](O)(C(=O)O)O[C@H]1[C@H](O)[C@H](O)CO (some centres undefined)	nt	-3.0%	nt	-7.1%	nt
COc1ccc(-c2nc(CSCC(=O)N3CCN(C)CC3)c(C)o2)cc1OC	0.3%	nt	-8.2	?	-5.4
Cc1ccc2nc(C(O)C(O)c3nc4ccc(C)cc4[nH]3)[nH]c2c1 (centres undefined)	7.2%	-104.0%	122.0*	nt	45.7*
C=C1C(c2ccc(C)cc2)=CCc2cc(C)cc(C)c21	nt	nt	52.5*	nt	38.9*
CC(CC(=O)N1CCc2ccccc21)n1cccn1 (centres undefined)	0.3%	25.7%	25.0	?	26.8*
Cn1nc2c3ccccc3n(Cc3ccccc3)c2nc1=S	1.4%	14.9%	121.3*	-23.4%	41.1*
COc1ccc(CCC(=O)N2CCCc3ccccc32)cc1	-3.9%	13.3%	-20.8	17.0%	16.4
COc1ccc(/C=N/NC(=O)c2cnccn2)c(OC)c1OC	0.5%	40.4%	16.5	18.2%	19.6
SMILES	LmPK inh	Pf growth 48h	Shiga inhibitor	Pf growth 96h	Cycloheximide cs
Cc1c(CN(C)C)c2c(n1Cc1ccccc1)C(=O)c1ccc(Br)cc1-2	1.3%	nt	-3.3	2.33µM*	1.1
CCOC(=O)c1ccc2nc(NC(=O)c3cccs3)sc2c1	?	141.5%	43.8*	292.2%	39.3*
CC(=O)Oc1ccc(N(C(C)=O)S(=O)(=O)c2ccc(C)c([N+](=O)[O-])c2)cc1	1.8%	3.0%	-12.6	2.62µM*	-1.4
CCC(=O)NC(=S)NNC(=O)c1ccc(O)cc1	4.5%	13.3%	23.5	-23.4%	23.3*
O=C(Nc1ccc(COc2ccccc2)cc1)Oc1ccccc1N1CCOCC1	-2.1%	40.9%	22.5	67.5%	17.4*
Nn1c(SCc2ccc(F)cc2)nnc1-c1ccncc1	-1.3%	?	28.2	23.0%	7.5
COCCn1c(SCC(=O)N2CCCC2)nnc1C(C)C	0.9%	31.4%	2.8	5.22µM*	-2.6
CC(C)Nc1cc(C(C)(C)C)nc2c(-c3ccccc3)cnn12	-1.4%	?	150.7*	13.1µM*	55.1*
O=C(O)c1cccc(N/N=C/c2ccc(F)c(F)c2)c1	0.4%	i	+	i	94.7*
O=S(=O)(c1ccc(F)cc1)n1ccc(-c2cccc(OCc3ccc(Cl)cc3Cl)c2)n1	-3.2%	?	-6.6	0.147µM*	-0.9
COCC(=O)Nc1ccc(N2CCCC2)c(S(=O)(=O)Nc2ccccc2OC)c1	nt	2.62µM*	nt	5.22µM*	nt
COc1cccc(-c2noc(C3CCCN(S(=O)(=O)c4cccc(Cl)c4C)C3)n2)c1 (centres undefined)	2.5%	5.3%	-21.8	30.4%	-2.7
COc1ccc(-c2nc(C#N)c(N3CCC(C)CC3)o2)cc1	0.0%	-10.7%[0.00184 µM]	12.8	-9.2%	16.0*
CCN1CCN(S(=O)(=O)c2ccc(Cl)c(C(=O)NCCc3ccccc3)c2)CC1	nt	71.2%	nt	43.5%	nt
CC1(C)CO[C@@H](CC(=O)O)CN1	nt	-0.4%	nt	-23.3%	nt
O=C(CSc1nnc2ccc(-c3ccccn3)nn12)Nc1ccccc1F	nt	12.3%	nt	1.7%	nt
COc1ccc(CCNC(=O)C2CCN(S(=O)(=O)c3ccc(F)cc3)CC2)cc1	10.5%	?	-12.0	3.4%	-1.4
CSc1ccc(CNC(=O)C2CCC(=O)N(CCc3cccc(F)c3)C2)cc1 (centres undefined)	3.7%	32.9%	14.3	-22.7%	21.4
S=C(NCC1CCCO1)Nc1ccc(Nc2ccccc2)cc1 (centres undefined)	-2.2%	-7.9%	13.3	11.7µM*	1.5
COc1ccc(OC)c(Cc2nnc(CCC(=O)NCc3ccsc3)o2)c1	14.3%	-15.9%	37.2*	1.1%	17.2*
COC(=O)Cn1ncn2c(cc3oc(C)cc32)c1=O	2.2%	120.7%	76.2*	22.4%	40.2*
Cc1cnc(C(=O)OCC(=O)Nc2ccc(Br)c(C)c2)cn1	nt	-11.7%	nt	10.2%	nt
NC(=O)c1c(NC(=O)c2cccc(N3C(=O)CCC3=O)c2)sc2c1CCCCC2	-6.5%	?	19.9	106.9%	1.6
CN(C)CCNc1oc(/C=C/c2ccccc2)nc1C#N	0.0%	54.8%	22.5	11.8%	22.8*
CSc1cccc(NC(=O)CCCn2c(=O)c3cccn3c3cccnc32)c1	-1.3%	?	16.4	11.1%	9.3
